Data on 40 compounds can be found in PubChem BioAssay (EPA / NIEHS).

Inconclusive results are not listed. Calls of active or inactive are those of the source. How the source made its calls: active means hit-call score of the fitted dose curve at least 0.9, where 1 is the maximum; inconclusive means response in the unintended direction; inactive means score below 0.9.

The target of this assay is Peroxisome proliferator-activated receptor gamma (Homo sapiens) (UniProt P37231). Briefly: ATG_PPARg_TRANS: Attagene TRANS-FACTORIAL HepG2 Assay for human Peroxisome Proliferator-activated Receptor-gamma (PPARg) (AID 2283007). As for the experimental part: ATG_TRANS is a cell-based, multiplexed-readout assay that uses HepG2, a human liver cell line, with measurements taken at 24 hours after chemical dosing in a 24-well plate.ATG_PPARg_TRANS is one of 30 assay component(s) measured or calculated from the ATG_TRANS assay. It is designed to make measurements of mRNA induction, a form of inducible reporter, as detected with fluorescence intensity signals by Reverse transcription polymerase chain reaction (RT-PCR) and Capillary electrophoresis technology.Data from the assay component ATG_PPARg_TRANS was analyzed into 1 assay endpoint. This assay endpoint, ATG_PPARg_TRANS, was analyzed in the positive analysis fitting direction relative to DMSO as the negative control and baseline of activity. Using a type of inducible reporter, measures of mRNA for gain-of-signal activity can be used to understand the reporter gene at the transcription factor-level as they relate to the gene PPARG. Furthermore, this assay endpoint can be referred to as a primary readout, because this assay has produced multiple assay endpoints where this one serves a reporter gene function. To generalize the intended target to other relatable targets, this assay endpoint is annotated to the nuclear receptor intended target family, where the subfamily is non-steroidal.
Sequence of Peroxisome proliferator-activated receptor gamma (Homo sapiens) (P37231 whole entry, looked up): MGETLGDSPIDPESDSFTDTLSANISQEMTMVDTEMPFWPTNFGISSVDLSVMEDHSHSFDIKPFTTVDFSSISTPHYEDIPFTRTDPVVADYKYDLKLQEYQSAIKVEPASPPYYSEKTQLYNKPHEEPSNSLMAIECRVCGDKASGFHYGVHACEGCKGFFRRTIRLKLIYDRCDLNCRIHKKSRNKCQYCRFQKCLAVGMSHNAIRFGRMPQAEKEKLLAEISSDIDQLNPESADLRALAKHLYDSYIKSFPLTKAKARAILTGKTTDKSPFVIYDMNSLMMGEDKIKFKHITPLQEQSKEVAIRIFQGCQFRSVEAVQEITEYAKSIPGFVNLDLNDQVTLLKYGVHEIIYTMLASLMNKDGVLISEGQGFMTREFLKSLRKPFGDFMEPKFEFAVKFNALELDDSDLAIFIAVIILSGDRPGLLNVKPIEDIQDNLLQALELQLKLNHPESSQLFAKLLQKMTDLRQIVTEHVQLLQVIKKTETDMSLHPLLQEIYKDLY
Human liver HepG2 cells are transiently transfected with multiple reporter transcription units (MRTUs) in 6-well plates using FuGene 6 reagent (Roche; 3 ml FuGene/1 mg DNA). The MRTU constructs are regulated by a cis-regulating element (promoter). […] A major difference between the CIS and TRANS system is that in CIS activities of endogenous TFs are measured, whereas the TRANS assay evaluates changes in activities of exogenous, chimeric NR-Gal4 proteins. […] At the end of 24 hour incubation, total RNA was isolated using TriZol reagent (Invitrogen). The isolated RNA is then reverse-transcribed using oligo(dT) primer and Mo-MLV reverse transcriptase (Invitrogen) with DNAse I (Ambion) treatment for 30 min. The one-tenth of the produced cDNA was amplified by PCR using Taq DNA polymerase (Invitrogen) and two reporter sequence-specific primers. The PCR products were fluorescently labeled by primer extension with 6-arboxyfluorescein (6-FAM) 5'-labeled reporter sequence-specific primer (2 min at 95 C, 20 s at 68 C and 10 min at 72 C) and these products were digested with 5U of HpaI (New England Biolabs) for 2h at 37 C. The fragments were purified using Qiaquick PCR columns (Qiagen), analyzed on an ABI 3130xL genetic analyzer (Applied Biosystems) with peak positions identified by using a set of X-rhodamine (ROX)-labeled MapMarker1000 molecular weight standards (BioVentures). The raw capillary electrophoresis data was processed using Attagraph software (Attagene).
In general, AC50 refers to the concentration at which the activity in the assay is half-maximal. As for `Oc1ccc(Cl)cc1Cc1cc(Cl)ccc1O`, the AC50 was 4.51 µM (active).

Consider `CCCCCC/C=C/C=O`, for which the concentration at half-maximal activity (AC50) is 20.8 µM (active).

Regarding `CC(C)(c1cc(Br)c(OCCO)c(Br)c1)c1cc(Br)c(OCCO)c(Br)c1`, the concentration at half-maximal activity (AC50) was 2.78 µM (active).

With `C=CC(C)(CCC=C(C)C)OC(=O)CC(C)C` (stereo not given), the half-maximal activity concentration (AC50) was 58.2 µM (active).

On to `O=C(O)c1cc2ccccc2nc1C(=O)O`, for which the call was inactive.

Regarding `CC1=CC[C@H](C(C)C)C=C1`, the AC50 is 27.9 µM (active).

`Cc1ccc(C(C)c2ccc(C)c(C)c2)cc1C`: the AC50 was 30.9 µM (active).

In the case of `CC(C)CC(O)Cc1ccccc1` (stereo not given), the call was inactive.

Turning to `c1c[nH]cn1`, the result was inactive.

`CN(C)c1ccc(C(=N)c2ccc(N(C)C)cc2)cc1`: the concentration at half-maximal activity (AC50) is 26.6 µM (active).

For the compound `CN(C)c1ccc(N=Nc2ccccc2C(=O)O)cc1`, the AC50 was 27.5 µM (active).

With `CCCCCC/C=C\CCCCCCCC(=O)O`, the outcome was inactive.

Regarding `N#CCc1ccc(Cl)cc1Cl`, the result was inactive.

For `COCc1c(C(C)C)nc(C(C)C)c(/C=C/[C@@H](O)C[C@@H](O)CC(=O)O)c1-c1ccc(F)cc1`, the AC50 was 12.8 µM (active).

For the compound `CCCCCCCCCCCCCCCCCC#N`, the compound was classed as inactive.

In the case of `O=C(O)CCCC[C@@H]1SC[C@@H]2NC(=O)N[C@@H]21`, the compound was called inactive.

For `C=C[C@](C)(O)CC[C@@H]1[C@@]2(C)CCCC(C)(C)[C@@H]2CC[C@@]1(C)O`, the outcome was inactive.

On to `CCCCCC(C)O` (stereo not given), for which the call was inactive.

Take `CC(C)(C)C(=O)CCc1ccc(Cl)cc1`: the compound was called inactive.

For the compound `O=C1c2cccc(O)c2C(=O)c2c(O)cc(CO)cc21`, the AC50 was 50.3 µM (active).

Turning to `CCCCC(CC)CCC(CC(C)C)OS(=O)(=O)O` (stereo not given), the AC50 is 36.6 µM (active).

With `CCC(=O)Oc1ccc(/C(CC)=C(\CC)c2ccc(OC(=O)CC)cc2)cc1`, the AC50 was 18.5 µM (active).

Consider `CC(C)(C)c1n[nH]c(=O)n(N)c1=O`, for which the call was inactive.

Consider `COc1ccc(-c2coc3cc(O)ccc3c2=O)cc1`, for which the call was inactive.

As for `Nc1ccc(N=Nc2ccccc2)c(N)n1`, the AC50 is 59.4 µM (active).

As for `CCCCCCCCO[C@@H]1O[C@H](CO)[C@@H](O)[C@H](O)[C@H]1O`, the call was inactive.

On to `CCCc1ccc(OC)cc1`, for which the compound was called inactive.

On to `COC(=O)/C=C/C(C)=C\C=C\C(C)=C\C=C\C=C(C)\C=C\C=C(C)\C=C\C(=O)O`, for which the AC50 is 27.9 µM (active).

Consider `c1ccc(-c2ccccn2)nc1`, for which the result was inactive.

`Cc1oncc1C(=O)Nc1ccc(C(F)(F)F)cc1`: the AC50 was 41.1 µM (active).

Consider `CC(C)(C)c1ccc(N)cc1`, for which the result was inactive.

For `C1CN(SSN2CCOCC2)CCO1`, the result was inactive.

Turning to `CC(C)c1ccc2c(c1)CC[C@H]1[C@](C)(CN)CCC[C@]21C`, the AC50 is 6.02 µM (active).

`CCCCCCCCCCOC(C)=O`: the outcome was inactive.

On to `CCOC(=O)CC`, for which the compound was called inactive.

In the case of `CCCCCc1ccc(Cl)cc1`, the result was inactive.

In the case of `O=C(Oc1ccccc1)c1ccc2ccccc2c1O`, the AC50 was 15.9 µM (active).

Consider `CCCCCCCCCCCCCOP(=O)(O)O`, for which the AC50 is 16.4 µM (active).

On to `CCCCC(CC)COCC1CO1` (stereo not given), for which the result was inactive.

Consider `CCCCCCCC[N+](C)(CCCCCCCC)CCCCCCCC`, for which the result was inactive.
